Measured values as given in PubChem BioAssay (Tox21).
Where “and” joins values, the source holds several entries; their conditions need not be identical. Equal entries are not always repeated. Inconclusive results are not listed. A call without a number means that no potency is given here. Calls of active or inactive are those of the source. Calls follow the shape of the dose curve; as a rule, active = well fitted cell-killing curve with a large enough effect in the repeat runs; inconclusive = weak or mixed curves, or effect the other way; inactive = no such curve, though single readings can be large or run the other way.
Potency is read from the fitted curve at half-maximal effect.

Test: qHTS assay to identify small molecule antagonists of the sonic hedgehog signaling (Shh) pathway - cell viability counter screen (AID 1259367); also: nearly all actives have a fitted effect of over 55% in size
Settings: NIH/3T3 Gli1-Luc viability, CellTiter-Fluor, 24 h; series mostly up to 92.4 µM
Text: National Center for Advancing Translational Sciences [NCATS]
NIH Chemical Genomics Center [NCGC]
U.S. Environmental Protection Agency [EPA]
National Institutes of Environmental Health Sciences [NIEHS]
National Toxicology Program [NTP]
U.S. Food and Drug Administration [FDA]
The sonic hedgehog (Shh) pathway is essential for normal embryonic development. Dysregulation of the Shh pathway can cause severe developmental defects in organs. Therefore chemicals that interfere with the pathway are potential developmental toxicants. A cell line designated 3T3Gli1-Luc (DMB/OARSA/CFSAN/FDA, Laurel, MD), a NIH/3T3 derived clone containing stably integrated Gli1-Luc reporter is used to detect chemical interference of the Shh pathway, by changes in the expression of the firefly Luc gene under the control of the Gli1 transcriptional response element. This cell line was used to screen Tox21 libraries for identifying and prioritizing the potential developmental toxicants that interfere Shh pathway. Conditioned medium-stimulated mode was used to screen for chemicals inhibiting Shh signaling. The cytotoxicity of the compounds was tested in parallel by measuring the cell viability using CellTiter-Fluor assay system (Promega, Madison, WI) in the same wells.
Tox21 Assay Protocol Summary:
3T3 Gli1-Luc cells were dispensed at 2,000 per well in 5uL of culture medium into white solid bottom 1536-well plates (Greiner Bio-One, Monroe, NC) using a Multidrop Combi (Thermo Scientific, Waltham, MA) dispenser. The assay plates were incubated at 37 C and 5% CO2 for 4hr, and then 23nL of compounds dissolved in DMSO and positive control were transferred using a Pintool station (Wako, San Diego, CA). The compound transfer was followed by the addition of 1ul conditioned medium or assay buffer using two separate tips of Flying Reagent Dispenser (FRD, Aurora Discovery, San Diego, CA). The assay plates were incubated at 37C and 5% CO2 for 24hr. For viability read, after 23hr of compound treatment, 1uL of CellTiter-Fluor reagent (Promega Corporation, Madison, WI) was added to each well of the assay plates using Flying Reagent Dispenser (FRD, Aurora Discovery, San Diego, CA) and incubated the assay plates at 37C for 1hr. The fluorescence signal was quantified using a ViewLux plate reader (Perkin Elmer, Shelton, CT).
In the case of `CCC(C)(C)C(=O)OC1=C(c2ccc(Cl)cc2Cl)C(=O)OC12CCCCC2`, the Potency is reported as “inactive”. For `CCC(C)c1cc(C(C)(C)C)cc(-n2nc3ccccc3n2)c1O` (stereo not given), the Potency was “inactive”. For `CC(C)OC(=O)C(O)(c1ccc(Cl)cc1)c1ccc(Cl)cc1`, the Potency was “inactive”. For `COS(=O)(=O)c1ccc(C)cc1`, the Potency was “inactive”. With `CCCSP(=O)(OCC)SCCC` the Potency was “inactive”. In the case of `Cc1cc(N=Nc2ccccc2C)ccc1N`, the Potency is reported as 27.3 µM (active) and 30.6 µM (active). For `Clc1ccc(-c2ccc(Cl)c(Cl)c2Cl)c(Cl)c1Cl`, the Potency was “inactive”. In the case of `O=[N+]([O-])c1cc([N+](=O)[O-])c2ccccc2c1`, the Potency is reported as “inactive”. For `Oc1c(Cl)c(Cl)cc(Cl)c1Cl`, the Potency was “inactive”. For `CCCCCCCCCCCCCCCC[n+]1ccccc1`, the Potency was 50.8 µM (active) and 61.1 µM (active) and 60.3 µM (active). For `Nc1ccccc1C(=O)OC/C=C/c1ccccc1`, the Potency was “inactive”. In the case of `C[C@@H]1CC[C@@]2(OC1)O[C@H]1[C@@H](O)[C@H]3[C@@H]4CC[C@H]5C[C@@H](O[C@@H]6O[C@H](CO)[C@H](O[C@@H]7O[C@H](CO)[C@@H](O)[C@H](O[C@@H]8OC[C@@H](O)[C@H](O)[C@H]8O)[C@H]7O[C@@H]7O[C@H](CO)[C@@H](O)[C@H](O[C@@H]8O[C@H](CO)[C@@H](O)[C@H](O)[C@H]8O)[C@H]7O)[C@H](O)[C@H]6O)[C@H](O)C[C@]5(C)[C@H]4CC[C@]3(C)[C@H]1[C@@H]2C`, the Potency is reported as 32.5 µM (active). For `CCc1ccccc1C`, the Potency was “inactive”. With `ClC1=C(Cl)C2(Cl)C3C(Cl)C(Cl)CC3C1(Cl)C2(Cl)Cl` (stereo not given) the Potency was “inactive”. In the case of `FC(F)(F)c1cccc(C2=CCN(CCc3ccc4ccccc4c3)CC2)c1`, the Potency is reported as “inactive”. For `CC(C)[C@H](C(=O)OC(C#N)c1cccc(Oc2ccccc2)c1)c1ccc(OC(F)F)cc1` (stereo not given in full), the Potency was “inactive”. For `C=CC(=O)N(C)C`, the Potency was “inactive”. In the case of `CCc1cc(C)cc(CC)c1-c1c(OC(=O)C(C)(C)C)n2n(c1=O)CCOCC2`, the Potency is reported as 15.4 µM (active). With `CC(=O)OC1(c2ccccc2)CCN(CCc2ccccc2)CC1` the Potency was “inactive”. With `Oc1ccc2ccc3cccc4ccc1c2c34` the Potency was “inactive”. For `CC(C)(C)c1ccc(CSc2cnn(C(C)(C)C)c(=O)c2Cl)cc1`, the Potency was “inactive”. In the case of `CC(C)C1CCC(Cc2ccc(Cl)cc2)C1(O)Cn1cncn1` (stereo not given), the Potency is reported as 53.9 µM (active). In the case of `ClC1=C(Cl)[C@]2(Cl)[C@H]3[C@H]([C@H]4C=C[C@H]3C4)[C@@]1(Cl)C2(Cl)Cl`, the Potency is reported as “inactive”. For `COCC(=O)N(c1c(C)cccc1C)[C@H](C)C(=O)OC`, the Potency was “inactive”. For `c1ccc(Nc2ccc3ccccc3c2)cc1`, the Potency was “inactive”. For `Nc1ccc([N+](=O)[O-])cc1Cl`, the Potency was “inactive”. With `CC(C)[C@H](C(=O)O[C@H](C#N)c1cccc(Oc2ccccc2)c1)c1ccc(Cl)cc1` the Potency was “inactive”. For `Nc1ccccc1C(=O)Oc1ccc2ccccc2c1`, the Potency was “inactive”. For `O=c1c(C2CC(c3ccc(-c4ccc(Br)cc4)cc3)Cc3ccccc32)c(O)sc2ccccc12` (stereo not given), the Potency was “inactive”. For `CC(C)CCCCCOC(=O)c1ccccc1C(=O)OCCCCCC(C)C`, the Potency was “inactive”. With `CC(C)(C)C(O)C(Oc1ccc(-c2ccccc2)cc1)n1cncn1` (stereo not given) the Potency was 24.3 µM (active). In the case of `COP(=O)(OC)SCn1c(=O)oc2cc(Cl)cnc21`, the Potency is reported as “inactive”. In the case of `CC(C)OS(C)(=O)=O`, the Potency is reported as “inactive”. For `COc1cc(N)c(Cl)cc1C(=O)NC1CN2CCC1CC2` (stereo not given), the Potency was “inactive”. With `N#CCCO` the Potency was “inactive”. With `[Hg+2].[I-].[I-]` the Potency was 4.33 µM (active). In the case of `COC(=O)N(C(=O)N1COC2(C(=O)OC)Cc3cc(Cl)ccc3C2=N1)c1ccc(OC(F)(F)F)cc1` (stereo not given), the Potency is reported as “inactive”. In the case of `CCCOCC(=Nc1ccc(Cl)cc1C(F)(F)F)n1ccnc1`, the Potency is reported as 54.4 µM (active). With `Oc1cccc(-c2ccccc2)c1` the Potency was “inactive”. In the case of `NC(=O)CCl`, the Potency is reported as “inactive”.
